# Source: PubChem BioAssay (National Center for Advancing Translational Sciences (NCATS))
# D1 antagonist = human D1 dopamine receptor antagonism; P21728; AID 504652; hit rate 3.2% among 360,000; HEK293 TREx D1 cells, calcium flux, dopamine EC80; stronger effect = lower value; activity change, negative = inhibition, % at 10 µM; in the data active means activity change below about -30%; further: on the % scale 0 is the no-effect control and ±100 the full control effect
# Target sequence (P21728 whole entry, looked up): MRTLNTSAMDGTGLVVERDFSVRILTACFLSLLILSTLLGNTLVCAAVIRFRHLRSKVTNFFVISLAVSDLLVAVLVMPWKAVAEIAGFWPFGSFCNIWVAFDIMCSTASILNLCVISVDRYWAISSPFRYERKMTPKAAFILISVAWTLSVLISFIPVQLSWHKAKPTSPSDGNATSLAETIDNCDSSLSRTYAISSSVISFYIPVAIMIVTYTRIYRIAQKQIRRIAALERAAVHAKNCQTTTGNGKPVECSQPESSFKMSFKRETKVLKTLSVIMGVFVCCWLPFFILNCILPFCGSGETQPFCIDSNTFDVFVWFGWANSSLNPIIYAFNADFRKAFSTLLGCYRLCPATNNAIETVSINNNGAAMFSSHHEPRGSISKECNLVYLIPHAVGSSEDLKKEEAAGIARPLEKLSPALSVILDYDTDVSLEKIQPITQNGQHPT
#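 Compound effects on dopamine-evoked calcium signalling were measured in tetracycline-induced HEK293 Trex D1 cells. Dopamine at EC80 followed a 180 s compound pre-read, and fluorescence was tracked kinetically for 180 s more.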
# D1 potentiator = human D1 dopamine receptor positive modulation; hit rate 0.036% among 360,000; HEK293 TREx D1 cells, calcium flux, dopamine EC20 potentiation; P21728; potentiation, % at 10 µM; AID 504651; in the data active means potentiation above about 30%; further: 0% is about no effect
# TRHR enhancer = allosteric enhancers of human TRH receptor; hit rate 0.66% among 360,000; P34981; TRHR cells, fluo-8 calcium fluorescence, EC20 TRH enhancement; enhancement, % at 2 µM; in the data active means enhancement above about 30%; further: 0% is about no effect
#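 Enhancer read-out: after compound pinning and an initial kinetic agonist-mode read, an EC20 of TRH (10 nM final) was injected and fluo-8 calcium signal (Ex 480/Em 530) followed at 1 s/cycle for 100 cycles in TRHR-expressing cells.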
# TRHR agonist = agonists of human TRH receptor. P34981. TRHR cells, calcium flux fluo-8, FDSS agonist mode. activation, % at 2 µM. hit rate 0.18% among 360,000. AID 493084; further: 0% is about no effect
#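 Agonist-mode FDSS calcium read (Ex 480/Em 530, 1 s cycles) in 1536-well TRHR cells with fluo-8 dye, after 10-cycle baseline and 23 nL compound addition; TRH at EC20 (10 nM final) added afterwards for the enhancer phase.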
# D1 ag = human D1 receptor agonism; P21728; HEK293 T-REx D1 cells, calcium flux, agonist mode; activation, % at 2 µM; hit rate 1% among 360,000; AID 504660; further: 0% is about no effect
#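 Agonism was scored from calcium flux recorded over 180 s (1 read/s) after pintool compound addition, following a 10-cycle baseline. Cells were inducible force-coupled HEK293 TREx D1, plated overnight at 30 C and loaded with no-wash calcium dye.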
# Active calls of the source: *; ! = repeats disagree. The list is not random: actives were taken first. Their share in the collection is about 4.6%. Unless noted, no stated cut-off is given here; in the data, active means activation above about 30%; inactive means the rest.
SMILES,D1 antagonist,D1 potentiator,TRHR enhancer,TRHR agonist,D1 ag
CCOc1cc(C(Nc2cc(C)ccn2)c2ccc3cccnc3c2O)ccc1OC (stereo unspecified),-6.3,-4.2,41.0*,-0.9,5.4
CC(C)[C@H](NS(=O)(=O)c1cccc(C(F)(F)F)c1)C(=O)OCC(N)=O,0.3,4.7,39.1*,2.2,1.9
CCOc1ccc(/C=C2\SC(=S)NC2=O)cc1OC,-10.2,0.1,-3.1,0.4,0.9
CCN1CCN(c2cc3c(cc2F)c(=O)c(S(=O)(=O)c2ccc(OC)cc2)cn3CC)CC1,-0.5,3.2,18.2,0.5,-1.0
COc1cc(N2CCCC2)c(OC)cc1/C=C1/NC(=S)NC1=O,-34.9*,-2.2,6.2,70.5*,182.8*
N#Cc1cc(C(=O)c2cc(F)ccc2O)cn(-c2nccs2)c1=O,6.5,-6.9,4.5,183.2*,305.9*
CCN1CCN(CCCNC(=O)C2CCCN(c3nc4c(C)cc(C)cc4s3)C2)CC1 (stereo unspecified),-35.0*,-9.4,4.0,0.5,-0.7
CCN(c1ccccc1)S(=O)(=O)c1cccc(C(=O)NCC(c2cccs2)N(C)C)c1 (stereo unspecified),5.0,1.0,2.9,-0.2,3.6
COc1ccc(N(C(=O)c2ccco2)S(=O)(=O)c2cccs2)cc1,-0.2,-4.3,-0.8,-0.8,0.7
COC(=O)c1c(C)n(-c2ccc(C)cc2)c2ccc(O)cc12,-61.7*,-9.4,-3.9,-0.3,1.8
O=C1Nc2ccccc2C12OCCCO2,-43.7*,-3.0,-7.3,0.0,3.3
O=C1c2cccc3c([N+](=O)[O-])ccc(c23)C(=O)N1c1ccccn1,-42.1*,-10.8,3.6,-1.0,3.7
O=S(=O)(NCC(c1cccnc1)N1CCN(c2ccc(F)cc2)CC1)c1ccc(F)cc1 (stereo unspecified),-23.0,-6.0,-2.4,-0.3,-1.8
C=C[C@@H]1c2cc(C)ccc2N(S(=O)(=O)c2ccc(C)cc2)[C@H](c2ccccc2C(F)(F)F)C1(C#N)C#N,-35.2*,-2.9,-6.2,0.7,1.3
CCCSc1nnc(N2C(=O)C(O)=C(C(=O)c3ccco3)C2c2ccccc2F)s1 (stereo unspecified),-15.0,-4.3,-2.9,28.9,96.5*
CCOC(=O)C1(CCOc2ccccc2)CCN(Cc2ccc(O)c(OCC)c2)CC1,-15.3,-1.1,-0.9,1.7,7.2
COc1ccc(CNC(=O)CSc2nc3ccc(N)cc3s2)cc1,-31.9*,-1.4,11.6,42.2*,0.1
CC(=O)c1cccc(Nc2cc(C)nc3nc(Cc4ccccc4)nn23)c1,6.0,-2.4,5.6,-2.5,4.6
Cc1ccc2nc(-c3ccc(NC(=S)NC4CC(C)(C)NC(C)(C)C4)cc3)sc2c1,-2.7,-3.4,0.5,0.3,41.0*
COCCCNc1nc2c(S(=O)(=O)c3ccc(C)c(C)c3)nnn2c2ccc(Cl)cc12,-66.0*,-7.0,-14.5,0.3,2.5
CN1CCN(C(=O)c2ccc(-c3ccccc3)cc2)CC1,11.7,-4.5,-3.2,0.4,1.3
S=C(Nc1ccccc1Cl)NC1CCN(Cc2ccccc2)CC1,0.5,-0.6,6.1,1.1,14.5
CN(Cc1ccccc1)Cc1c[nH]c2ccccc12,-61.5*,-13.7,-0.6,0.8,7.5
Cc1oc(-c2ccc(C(=O)NCc3ccccc3F)cc2)nc1COc1ccccc1,-54.4*,-4.1,-19.5,1.4,10.9
CCOc1ccccc1C(=O)Nc1ccc(C(=O)c2ccccc2)cc1,-12.7,-4.8,-10.6,-1.8,8.5
SMILES,D1 antagonist,D1 potentiator,TRHR enhancer,TRHR agonist,D1 ag
Nc1nonc1-n1nnc(C(=O)N/N=C/c2ccncc2)c1CSc1ccc(Cl)cc1,-27.9,-6.5,-7.2,0.1,5.2
CCCc1cc(=O)[nH]c(Nc2ccc(OCC)cc2)n1,-83.8*,3.8,-6.1,-0.3,8.5
CCc1noc(C)c1C(=O)N1CCN(c2cccc(C)c2C)CC1,-30.5*,-6.1,-1.5,0.1,4.1
CCc1ccc2ncc(S(=O)(=O)c3ccc(C)c(C)c3)c(N3CCCC3)c2c1,-7.4,-1.5,-14.5,-0.5,3.8
COc1ccc(-c2cc3ccc(O)cc3oc2=O)cc1OC,7.1,-5.4,31.5*,-0.9,16.8
CCOC(=O)N1CCN(C(=O)CCn2c(=S)[nH]c3ccsc3c2=O)CC1,-49.3*,-3.5,38.9*,-1.4,-0.6
